{"source": "PubChem BioAssay (NCI)", "note": "About 83,000 compounds went through this panel and 20% of them were active in at least one assay; those are over-represented in the sample as a whole.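 The test compound was applied at a single concentration to cells in 96-well plates for 48 hours, and percent growth was recorded.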 Values without a mark were called inactive. Activity calls are given as the source filed them. Rule for the calls: active = growth percent below 10; inactive = the rest."}
{"system": "HCT-116 colon", "assay": "NCI-60 one-dose screen, 48 h (100 = growth as untreated, 0 = no growth, -100 = all killed)", "settings": "10 µM unless noted"}
{"smiles": "COc1c(B(O)O)cccc1-c1nc2ccc3[nH]ncc3c2c2c1C1CCC2C1", "note": "(centres undefined)", "growth": "20.5%"}
{"smiles": "O=C(Nc1ccc(Cl)cc1F)c1cc(F)ccc1O", "growth": "3.99% (active)"}
{"smiles": "O=c1oc2ccc(I)cc2c(=O)n1-c1ccc(I)cc1F", "growth": "2.66% (active)"}
{"smiles": "O=C(Nc1ccc(Br)cc1F)c1cc(F)ccc1O", "growth": "2.34% (active)"}
{"smiles": "Cc1ccc(Nc2nc(N)c3ccccc3n2)cc1Cl", "growth": "28.8%"}
{"smiles": "O=C1c2cc(I)ccc2Oc2cc([N+](=O)[O-])ccc2N1c1ccc(Cl)cc1F", "growth": "67.8%"}
{"smiles": "CC1=C(C(=O)OCC2CCN(C(=O)OC(C)(C)C)CC2)[C@H](c2cccc(Br)c2)C2=C(CC(C)(C)CC2=O)N1", "growth": "17.7%"}
{"smiles": "O=C(c1ccccc1)N(C(=S)NCCc1ccc(Cl)cc1)c1ccc(Cl)cc1", "growth": "45.3%"}
{"smiles": "C#CCn1cc(C=C2C(=O)NC(=O)NC2=O)c2cc(Cl)ccc21", "growth": "71.5%"}
{"smiles": "O=c1oc2ccc(Br)cc2c(=O)n1-c1ccc(F)cc1F", "growth": "4.49% (active)"}
{"smiles": "O=C(Nc1ccc(Br)cc1F)c1cc(I)ccc1O", "growth": "5.43% (active)"}
{"smiles": "O=c1oc2ccc(Cl)cc2c(=O)n1-c1cc(C(F)(F)F)cc(C(F)(F)F)c1", "growth": "-12.7% (active)"}
{"smiles": "O=c1oc2ccc(Br)cc2c(=O)n1-c1ccc(I)cc1F", "growth": "0.0693% (active)"}
{"smiles": "O=c1oc2ccc(-c3ccc(F)cc3F)cc2c(=O)n1-c1cccc(C(F)(F)F)c1", "growth": "8.28% (active)"}
{"smiles": "O=c1oc2ccc(F)cc2c(=O)n1-c1ccc(Br)cc1F", "growth": "2.22% (active)"}
{"smiles": "Cc1nc(Nc2ccccn2)sc1C(=O)/C=C/c1ccc(Cl)cc1", "growth": "14.3%"}
{"smiles": "COc1ccc2sc(N(Cc3cccnc3)C(=O)c3ccc(C#N)cc3)nc2c1", "growth": "58.2%"}
{"smiles": "COc1cccc(C2=NN3C(C2)c2ccccc2OC3c2ccc(/C=C3\\SC(=O)NC3=O)cc2)c1", "note": "(centres undefined)", "growth": "109%"}
{"smiles": "O=C1c2cc(Br)ccc2Oc2cc([N+](=O)[O-])ccc2N1c1ccc(I)cc1F", "growth": "87.5%"}
{"smiles": "O=c1oc2ccc(Cl)cc2c(=O)n1-c1ccc(Cl)cc1F", "growth": "2.58% (active)"}
{"smiles": "CC[C@]1(O)C[C@@H]2CN(CCc3c([nH]c4ccccc34)[C@@](C(=O)OC)(c3cc4c(cc3OC)N(C)[C@H]3[C@@](O)(C(=O)OC)[C@H](OC(=O)CCCBr)[C@]5(CC)C=CCN6CC[C@]43[C@@H]65)C2)C1", "growth": "5.16% (active)"}
{"smiles": "O=C1c2cc(Cl)ccc2Oc2cc([N+](=O)[O-])ccc2N1c1ccc(F)cc1F", "growth": "79.7%"}
{"smiles": "COc1ccccc1N1C(=N)S/C(=C\\c2ccc(OCc3ccccc3F)cc2)C1=O", "growth": "67.8%"}
{"smiles": "CC[C@]1(O)C[C@@H]2CN(CCc3c([nH]c4ccccc34)[C@@](C(=O)OC)(c3cc4c(cc3OC)N(C)[C@H]3[C@@](O)(C(=O)OC)[C@H](OC(C)=O)[C@]5(CC)C=CCN6CC[C@]43[C@@H]65)C2)C1", "growth": "7.92% (active)"}
{"smiles": "O=c1c2cc(F)ccc2sc2c(NCCCNCCO)nc3ccc(Cl)cc3c12", "growth": "-18.5% (active)"}
{"smiles": "COc1cc2cc3c(=O)n4c(cc5cc(OC)ncc54)c(=O)n3c2cn1", "growth": "100%"}
{"smiles": "Nc1ccc(-c2nn3c(CCC(=O)c4nc5ncccc5[nH]4)nnc3s2)c(O)c1", "growth": "86.7%"}
{"smiles": "O=c1oc2ccc(Br)cc2c(=O)n1-c1ccc(Cl)cc1F", "growth": "1.83% (active)"}
{"smiles": "COc1ccc(/C=C2\\NC(=O)NC2=O)cc1O", "growth": "89.3%"}
{"smiles": "CN(C)c1ccc(/C=C/c2ccnc3c(O)cccc23)cc1", "growth": "18.6%"}
{"smiles": "O=C(c1ccccc1)N(C(=S)NCCc1ccc(Cl)cc1)c1ccccc1", "growth": "62.2%"}
{"smiles": "CC(C)C[C@H](C(=O)N[C@@H](C)C(N)=O)N1CC=CCN(O)S1(=O)=O", "growth": "109% [5 µM]"}
{"smiles": "O=C(Nc1ccc(Cl)cc1F)c1cc(I)ccc1O", "growth": "21.2%"}
{"smiles": "O=C(CCc1nnc2sc(Cc3ccccc3Cl)nn12)c1nc2ncccc2[nH]1", "growth": "84%"}
